In PubChem BioAssay AID504462 (Sanford-Burnham Center for Chemical Genomics, 2011):
The campaign covered roughly 340,000 compounds. About 1,700 (0.5%) were called active. The list comes from a sample in which actives are over-represented; it also holds similar structures and randomly drawn compounds. Unmarked numbers belong to inactive results. No stated cut-off is given here; in the data, active means inhibition above about 40%; inactive means the rest.

Each compound was assayed against Cysteine protease ATG4B (Homo sapiens) (UniProt Q9Y4P1) (assay: blockers of ATG4B cysteine protease activity – biochemical, fluorescence, uHTS, primary screen (AID 504462)). Details: ATG4B cleavage of LC3-PLA2, NBD-HPC fluorescence, 1 h; at 8.33 µM; hits give high values.
Sequence of Cysteine protease ATG4B (Homo sapiens) (Q9Y4P1 whole entry, looked up): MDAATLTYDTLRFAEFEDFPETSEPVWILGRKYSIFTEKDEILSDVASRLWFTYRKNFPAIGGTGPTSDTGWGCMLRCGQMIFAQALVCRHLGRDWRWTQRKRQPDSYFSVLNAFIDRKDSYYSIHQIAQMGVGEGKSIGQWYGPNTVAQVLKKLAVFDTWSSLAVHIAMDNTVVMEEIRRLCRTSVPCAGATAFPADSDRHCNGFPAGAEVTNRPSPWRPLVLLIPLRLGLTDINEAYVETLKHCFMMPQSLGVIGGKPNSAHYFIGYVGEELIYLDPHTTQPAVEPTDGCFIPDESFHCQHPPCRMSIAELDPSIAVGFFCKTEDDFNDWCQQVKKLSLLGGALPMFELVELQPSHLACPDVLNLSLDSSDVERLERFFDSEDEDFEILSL
`Cc1ccc(NNC(=O)C2CCC2)cc1C` was tested, and the inhibition was -8.25%.
`N#Cc1c(NC(=O)C2CC(Cl)=CCC2C(=O)O)sc2c1CCCCC2` (stereo unspecified) was tested, and the inhibition was -4.77%.
In the case of `CCOC(=O)CCCNC(=O)COC(=O)c1cc(Br)c(Br)s1`, the inhibition is reported as -7.58%.
With `COCC(C)n1c(SCC(=O)NC2CCCCC2C)nc2ccccc2c1=O` (stereo unspecified) the inhibition was -0.82%.
Compound `O=S(=O)(c1ccc(F)cc1)N1CCN(C(=S)NCc2ccco2)CC1` has an inhibition of 0.75%.
`Fc1ccccc1CNC(=S)Nc1ccc(Cl)cc1` showed an inhibition of 23.2%.
Compound `O=C(Nc1cc(S(=O)(=O)Nc2ccc(Cl)cc2)ccc1O)c1ccc(F)cc1F` has an inhibition of 13.4%.
Compound `COc1ccc(CNC(=O)C2(CC3CC(c4ccccc4)=NO3)CCN(C(=O)c3cccc(O)c3)CC2)cc1` (stereo unspecified) has an inhibition of -7.3%.
For `CC1CCCC(NC(=O)c2cc(-c3ccncc3)nc3ccccc23)C1C` (stereo unspecified), the inhibition was -8.76%.
With `COc1ccc(NS(=O)(=O)c2cc(NC(=O)COc3ccccc3F)ccc2OC)cc1` the inhibition was -14.9%.
`Cc1cccc(CC(=O)Nc2c3c(nn2-c2cccc(Cl)c2)CS(=O)C3)c1` (stereo unspecified) showed an inhibition of -6.51%.
`O=C(C(=O)N1CCc2ccccc2C1)c1c[nH]c2ccccc12` was tested, and the inhibition was 67% (active).
In the case of `Cc1c(Cl)c([N+](=O)[O-])nn1CCCC(=O)Nc1cc(Cl)ccc1Cl`, the inhibition is reported as 63.1% (active).
With `COc1ccc(Br)cc1C(=O)Nc1cccc(C)c1C` the inhibition was 7.75%.
Work on `CCN(CC)S(=O)(=O)c1ccc(N(C)Cc2ccc(C(F)(F)F)cc2)nc1` yielded an inhibition of -7.77%.
`Cc1cccc(C2c3[nH]c4ccccc4c3CCN2C(=O)c2cc(-c3cccn3C)n[nH]2)n1` (stereo unspecified) was tested, and the inhibition was 62.3% (active).
Work on `COc1ccc(CNC(=O)CCCn2nc(C)c([N+](=O)[O-])c2C)cc1` yielded an inhibition of 4.24%.
For `CC(=O)c1cnc(-c2ccccc2)s1`, the inhibition was -11.9%.
`COc1ccc(CNC(=O)C2CCN(S(=O)(=O)c3ccc(SC)cc3)CC2)cc1` was tested, and the inhibition was -7.7%.
Compound `CCC(=O)c1cc2c(cc1NC(=O)c1cccs1)OCCO2` has an inhibition of -18.9%.
`CC(C)CCNC(=O)Cn1c(=O)oc2cc(S(=O)(=O)N3CC(C)CC(C)C3)ccc21` (stereo unspecified) was tested, and the inhibition was -3.27%.
`Cc1c(Cl)cccc1NC(=O)NCCCN1CCCC1=O` gave an inhibition of 2.74%.
For `O=C1Nc2cc(Cl)c(Cl)cc2N(O)N1c1cc(Cl)cc(Cl)c1`, the inhibition was 42.3% (active).
With `CC(=O)Nc1ccc(C(=O)Nc2nc(-c3cc(C)n(Cc4ccccc4)c3C)cs2)cc1` the inhibition was 43.1% (active).
Compound `O=C(COc1cc(Cl)c(Cl)cc1Cl)NC(=O)NC1CCCC1` has an inhibition of -1.73%.
In the case of `CCn1c(SCC(=O)N/N=C/C=C/c2ccccc2[N+](=O)[O-])nnc1-c1ccccc1`, the inhibition is reported as 1.16%.
`CN(CC(=O)NCc1ccc(Cl)cc1)S(=O)(=O)c1cccs1` gave an inhibition of -5.56%.
`Cc1cccc(C)c1-n1c(C)cc(/C=C2\C(=O)NN(c3ccccc3)C2=O)c1C` was tested, and the inhibition was 50.9% (active).
`COC(=O)c1c(NC(=O)C2CC(C)=C(C)CC2C(=O)O)sc2c1CCCCC2` (stereo unspecified) was tested, and the inhibition was 70.5% (active).
Work on `CC(=O)Nc1ccc(NC(=O)CSc2nnnn2-c2ccccc2F)cc1` yielded an inhibition of 2.29%.
Compound `CCOC(=O)c1ccc(NNC(C)=O)c([N+](=O)[O-])c1` has an inhibition of -7.65%.
`Cc1c(Cl)c([N+](=O)[O-])nn1CCCC(=O)NC(C)c1ccccc1` (stereo unspecified) gave an inhibition of 19.6%.
For `CC(C)(C)Cc1nnc(NC(=O)c2cc(-c3ccccc3)nc3ccccc23)s1`, the inhibition was 10.4%.
`CC(=O)c1c(N2CCOCC2)nc(=S)n(Cc2ccccc2)c1C` gave an inhibition of -2.2%.
For `Cc1ccc(CNC(=O)c2ccccc2CCc2ccccc2)cc1`, the inhibition was 46.1% (active).
Work on `C#CCOc1ccc(/C=C2/C(=O)NN(c3ccccc3)C2=O)cc1OC` yielded an inhibition of 3.6%.
`CCCCn1c(N)c(N(CCC(C)C)C(=O)CC2OC(=O)c3ccccc32)c(=O)[nH]c1=O` (stereo unspecified) was tested, and the inhibition was -0.15%.
`COc1ccc(/C=C2\SC(=O)N(CCC(=O)NC3CCS(=O)(=O)C3)C2=O)cc1` (stereo unspecified) gave an inhibition of 5.85%.
`C/C=N/NC(=O)CCCC(=O)N/N=C/C` was tested, and the inhibition was -3.09%.
For `COc1ccc(Br)cc1C(=O)NC(=S)Nc1cc(-c2nc3ccccc3[nH]2)ccc1C`, the inhibition was 65% (active).
For `CN(C)Cc1ccc(F)cc1Sc1cc(Cl)ccc1Cl`, the inhibition was 43.6% (active).
For `COc1ccc(/C=N/NC(=O)C2CC2)c(OC)c1OC`, the inhibition was -2.43%.
`CC(C)CCNC(=O)C1CCCN(S(=O)(=O)c2ccc(F)cc2)C1` (stereo unspecified) was tested, and the inhibition was 0.97%.
For `O=C(Nc1cccc(F)c1)NC1CCCc2ccccc21` (stereo unspecified), the inhibition was 72.2% (active).
`CCn1c2c(c3ccc(OC)cc31)CCCC2=O` gave an inhibition of -3.83%.
`CCOC(=O)c1c(-c2ccccc2)oc2cc(Br)c(O)c(C=O)c12` was tested, and the inhibition was 49.9% (active).
`CCOCCCn1c(SCC(=O)Nc2cc(OC)ccc2OC)nc2ccccc2c1=O` gave an inhibition of 4.76%.
In the case of `O=C(O)CCn1c(SCc2cc(=O)n3ccccc3n2)nc2ccsc2c1=O`, the inhibition is reported as -6.86%.
`Cc1c(Cl)cccc1NC(=O)Nc1ccc(C(=O)N2CCCC2)cc1` was tested, and the inhibition was 40.6% (active).
Work on `COc1nc(NC2CCCCC2)nc(N2CCCCCC2)n1` yielded an inhibition of 15.7%.
With `O=C(NCC1COc2ccccc2O1)C1(c2ccccc2)CCCC1` (stereo unspecified) the inhibition was 4.25%.
In the case of `Cc1onc(C(=O)NCc2ccc(F)cc2)c1[N+](=O)[O-]`, the inhibition is reported as 1.98%.
In the case of `CCc1ccc(-n2c(SCc3cc(=O)n4cc(Br)ccc4n3)nc3[nH]ncc3c2=O)cc1`, the inhibition is reported as -11.3%.
In the case of `CCCC1=Nc2cc(C(=O)NCc3ccco3)ccc2Sc2ccccc21`, the inhibition is reported as 40.2% (active).
With `Fc1ccc2c(c1)C(c1cccnc1)=NNC(c1cccs1)=N2` the inhibition was -1.31%.
With `O=C(O)CCn1cc(/C=C/C(=O)c2ccc(Cl)cc2)c(-c2cccc(Br)c2)n1` the inhibition was 53.3% (active).
For `Cc1cccc(NC(=S)NCCc2ccc(F)cc2)c1C`, the inhibition was 20.9%.
Work on `CN1C(C)(C)CC(NC(=O)CCC(=O)NC2CC(C)(C)N(C)C(C)(C)C2)CC1(C)C` yielded an inhibition of -1.23%.
`Cc1cccc(C)c1N1CCN(S(=O)(=O)N2CCCCC2)CC1` was tested, and the inhibition was 54.5% (active).
For `S=C(Nc1ccccc1)Nc1ccc2ccccc2c1`, the inhibition was -5.73%.
`COC(=O)CN(c1nc(C)c(Cl)c(OC)n1)S(=O)(=O)c1ccc(C)cc1` was tested, and the inhibition was 11.3%.
Compound `CCCCn1c(N)c(N(CC(C)C)C(=O)CSc2ccc([N+](=O)[O-])cc2)c(=O)[nH]c1=O` has an inhibition of 8.17%.
Compound `COc1ccc(-c2[nH]nc3c2C(c2ccncc2)C(C#N)=C(N)O3)cc1` (stereo unspecified) has an inhibition of -11%.
`CC(=O)N1CCN(C(=O)c2cc(-c3ccc(Cl)s3)nc3ccccc23)CC1` showed an inhibition of 2%.
`C#CCOCCOCCOCCNc1nc(N2CCN(C(=O)CCCCCCCCCCNC(=O)[C@H]([C@@H](C)CC)n3cc(CCCCN=C(N)N)nn3)CC2)nc(N2CCN(C(=O)CCCCCCCCCCNC(=O)[C@H](CO)n3cc(CCCSC)nn3)CC2)n1` was tested, and the inhibition was 41.9% (active).
Compound `COCCN1C=C2C(=O)C(C)(OC(=O)C3CCCC3)C(=O)C=C2C=C1c1ccsc1` (stereo unspecified) has an inhibition of 2.63%.
`Cc1ccccc1/C=C\c1nc(O)c([N+](=O)[O-])c(=O)[nH]1` showed an inhibition of 4.7%.
`O=C(Nc1cccc(F)c1)NC1CCCCCCC1` was tested, and the inhibition was 14.1%.
`Cc1ccc(-c2csc(-c3c[nH]c4ccccc34)n2)cc1` showed an inhibition of 4.81%.
`Cc1ccc(-c2ccc(=O)n(Cc3ccc(F)cc3Cl)n2)cc1` gave an inhibition of 17.9%.
Work on `CCc1ccccc1NC(=O)CCOc1ccccc1` yielded an inhibition of -0.7%.
For `CCOc1ccc(CC(=O)NCCS(=O)(=O)N2CCN(c3ccccc3)CC2)cc1`, the inhibition was -6.99%.
With `Cc1ccc(Sc2cc(C(=O)c3ccccc3C(=O)O)ccc2[N+](=O)[O-])cc1` the inhibition was -10.7%.
Work on `Cc1nc2sc3c(c2c(=O)n1NC(=O)CCl)CCCC3` yielded an inhibition of -3.09%.
`NS(=O)(=O)c1cc(Cl)c(Cl)c(S(N)(=O)=O)c1` was tested, and the inhibition was 7.96%.
`CCOC(=O)c1[nH]c2ccccc2c1N=C(C)N(CC)CC` was tested, and the inhibition was -9.79%.
Compound `O=c1cc(C(F)(F)F)[nH]c(=O)n1C1CCCCC1` has an inhibition of -7.77%.
`CCCc1nc2sc3c(c2c(=O)n1NC(=O)CCCl)CCCC3` gave an inhibition of 10.3%.
In the case of `COc1cccc(NC(=O)NCc2ccc(F)cc2)c1`, the inhibition is reported as 46.2% (active).
For `CC(OC(=O)c1ccc(-n2cnnn2)cc1)C(=O)NCc1ccccc1` (stereo unspecified), the inhibition was -0.42%.
`CCn1c(Cc2ccc(OC)cc2)nnc1SCC(=O)Nc1ccc(N2CCOCC2)cc1` gave an inhibition of -5.02%.
Compound `Cc1ccc(C(=O)OC2=CC(=O)CC(C)(C)C2)cc1` has an inhibition of -11.7%.
`CC(=O)c1c(C)n(-c2ccc(C)cc2)c2ccc(O)cc12` showed an inhibition of -0.19%.
Work on `O=C1c2ccccc2C(=O)N1CCCc1nc(-c2ccccc2)no1` yielded an inhibition of 3.08%.
Compound `CC1(C)C/C(=N/Nc2ccc([N+](=O)[O-])cc2[N+](=O)[O-])C(C)(C)O1` has an inhibition of 0.43%.
`COc1cc2ccccc2cc1C(=O)Nc1ccccc1C` gave an inhibition of -2.98%.
`Cn1cc[n+](C)c1COc1ccc(C=O)cc1` gave an inhibition of 6.27%.
`CC1CCN(Cc2nc3c(c(=O)n(C)c(=O)n3C)n2CCc2ccccc2)CC1` showed an inhibition of -1.37%.
Work on `COc1ccc(NC(=O)CNc2cc(S(=O)(=O)N3CCOCC3)ccc2N2CCOCC2)c(OC)c1` yielded an inhibition of -0.66%.
Work on `COc1ccc(-n2nc3c(c2NC(=O)c2ccc(N4C(=O)CCC4=O)cc2)CSC3)cc1` yielded an inhibition of 1.88%.
`O=C(c1n[nH]c2c1CCC2)N1CCCC(Nc2cccc(F)c2)C1` (stereo unspecified) was tested, and the inhibition was 5.08%.
With `COc1cccc(/C=N/Nc2ccc(S(=O)(=O)Nc3ccccc3C(=O)O)cc2[N+](=O)[O-])c1O` the inhibition was 42.3% (active).
For `Cc1ccc(N(CC(=O)Nc2cc(C)cc(C)c2)S(=O)(=O)c2cccc3nonc23)cc1`, the inhibition was 12.5%.
For `COc1ccccc1CCNC(=O)CSc1nnc2ccc(-c3cccnc3)nn12`, the inhibition was 0.74%.
`O=C1/C(=C/c2cccs2)CCc2ccccc21` gave an inhibition of 15.7%.
`Cn1c2c(c(=O)n(C)c1=O)C(c1ccc(O)cc1)Nc1ccccc1O2` (stereo unspecified) gave an inhibition of -5.48%.
With `CC(=O)c1c(C)n(-c2ccc(N(C)C)cc2)c2ccc(OCC(N)=O)cc12` the inhibition was 82.1% (active).
`CC(=O)c1ccc(S(=O)(=O)NCc2nnnn2-c2ccccc2)cc1` showed an inhibition of -3.36%.
`Cc1c(NC(=O)CCCOc2ccccc2)cccc1[N+](=O)[O-]` was tested, and the inhibition was -6.83%.
`CC(C)(C)c1ccc(Oc2ccc(N)cc2)cc1` showed an inhibition of 7.75%.
For `CCOc1cc(/C=C2\SC(N3CCCCC3)=NC2=O)ccc1O`, the inhibition was -6.5%.
